Source: PubChem
DT40 TDP1 CPT = qHTS for Inhibitors of human tyrosyl-DNA phosphodiesterase 1 (TDP1): qHTS in cells in presence of CPT. Potency, µM (series often up to 46.2 µM), most hits filed as inhibitors. 420,000 compounds, 12% hits. chicken DT40 Tdp1-/-;hTDP1 cells + 20 nM CPT, ATP luminescence, 48 h. AID 686979, 2013; also: nearly all actives have a fitted effect of over 55% in size
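Chicken DT40 Tdp1-/- cells complemented with human TDP1, 400 cells/well, exposed to compounds plus 20 nM camptothecin for at least 48 h at 37 C; viability read as ATP content by CellTiter-Glo luminescence.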
HT1080-NT tox = qHTS for induction of synthetic lethality in tumor cells producing 2HG: qHTS for the HT-1080-NT fibrosarcoma cell line. HT-1080-NT fibrosarcoma viability, CellTiter-Glo ATP luminescence, 48 h. Potency, µM (top dose mostly 46.1 µM), hits mostly cytotoxic. 360,000 compounds, 1.6% hits. AID 686970, 2013;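 also: NT is the 2HG producing partner of a matched IDH1 knockdown line; nearly all actives have a fitted effect of over 55% in size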
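Fibrosarcoma NT cells, 750 per well in 5% FBS RPMI, were exposed to compound for 48 hours. Viability: CellTiter-Glo luminescence.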
IL-1B inflam inh = qHTS for Inhibitors of Inflammasome Signaling: IL-1-beta AlphaLISA Primary Screen. THP-1 LPS/ATP IL-1B secretion, AlphaLISA, 16 h; active compounds read low. activity change, % at 57.5 µM. 360,000 compounds, 4.7% hits; in the data active = activity change below about -50%; inconclusive = mostly about -30% to -49%
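Secreted IL-1B measured by AlphaLISA bead assay after 16 h compound exposure of THP-1 cells; compounds (final up to 57.5 uM) added 1 h before LPS (250 ng/mL) and ATP (1.25 mM) stimulation; lower signal means less secretion.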
ELG1 DNA repair = qHTS screen for small molecules that inhibit ELG1-dependent DNA repair in human embryonic kidney (HEK293T) cells expressing luciferase-tagged ELG1. HEK293T ELG1-luciferase reporter, luminescence, 16 h; DNA damage induced by 5-fluorouridine. Potency, µM (titrated, usually from 46.1 µM), usual class: inhibitors. 330,000 compounds, 2.3% hits; also: nearly all actives have a fitted effect of over 55% in size
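HEK293T cells expressing luciferase-tagged ELG1 (2,000/well) received 5-Fluorouridine plus compound or DMSO for 16 hr at 37 °C. Luciferase was read by ONE-Glo luminescence after 30 min at room temperature.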
TDP1 cell noCPT = qHTS for Inhibitors of human tyrosyl-DNA phosphodiesterase 1 (TDP1): qHTS in cells in absence of CPT; DT40 Tdp1-/- hTDP1 cells, no CPT, ATP luminescence, 48 h; Potency, µM (doses to about 46.2 µM), hits mostly inhibitors; 420,000 compounds, 15% hits; also: nearly all actives have a fitted effect of over 55% in size
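Luminescent ATP content (CellTiter-Glo) served as the growth readout. Knockout chicken DT40 cells expressing human TDP1 were exposed to compounds without camptothecin for a minimum 48 hr at 37 °C.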
HT1080 IDH1KD tx = qHTS for induction of synthetic lethality in tumor cells producing 2HG: qHTS for the HT-1080-IDH1KD cell line; HT-1080 IDH1 knockdown viability, ATP luminescence, 48 h; Potency, µM (top dose mostly 46.1 µM), hits mostly cytotoxic; 360,000 compounds, 2% hits; AID 686971, 2013
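Luminescent ATP read-out (CellTiter-Glo, 10 min at room temperature) after 48 h compound exposure at 37 °C gave viability of IDH1-knockdown HT-1080 cells. Activity was normalised to DMSO and cell-free wells, then fitted as concentration-response curves.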
Each line names hits and unclear results; the compound was inactive in the other large screens. A selection: hits, their analogues and other compounds. The true share with any hit is near 19%. Unless noted, calls follow the shape of the dose curve; as a rule, active = well fitted curve in the direction sought with a large enough effect; inconclusive = small, poorly fitted or top-dose-only effect, or another doubt; inactive = no such curve, though single readings can be large; an effect the other way counts as inactive or inconclusive.

O=c1nc2n(c3ncccc13)CCCCC2	none
COc1ccc(C(C)=O)cc1Cn1c(C)c(C(=O)NCc2cccc(C(F)(F)F)c2)sc1=O	DT40 TDP1 CPT inconclusive, TDP1 cell noCPT inconclusive, HT1080 IDH1KD tx inconclusive (no result: ELG1 DNA repair)
COc1cccc(N2CCN(c3ncnc4onc(-c5ccc(Cl)cc5)c34)CC2)c1	DT40 TDP1 CPT inconclusive, TDP1 cell noCPT 16µM (no result: HT1080-NT tox, IL-1B inflam inh, ELG1 DNA repair, HT1080 IDH1KD tx)
Cn1c(=O)c2c(nc(CN3CCc4ccccc4C3)n2Cc2ccc(Cl)cc2)n(C)c1=O	none
COc1ccc(-n2c(Cc3ccccc3)nnc2SCC(=O)N2CCCc3ccccc32)cc1	DT40 TDP1 CPT inconclusive, IL-1B inflam inh inconclusive, ELG1 DNA repair inconclusive, TDP1 cell noCPT inconclusive
CCN(C(=O)c1nn(-c2ccc(C)cc2)c(=O)c2c1c1ccccc1n2C)c1ccc(F)cc1	DT40 TDP1 CPT inconclusive, TDP1 cell noCPT 13µM (no result: HT1080-NT tox, IL-1B inflam inh, ELG1 DNA repair, HT1080 IDH1KD tx)
CN(CC(=O)Nc1ccc(Cl)c(C(F)(F)F)c1)C(=O)/C=C/c1cccs1	DT40 TDP1 CPT inconclusive, TDP1 cell noCPT 23µM
O=C(/C=C/c1ccc2c(c1)OCO2)NCCSCc1ccc(Cl)cc1Cl	DT40 TDP1 CPT inconclusive, IL-1B inflam inh -74, TDP1 cell noCPT inconclusive, HT1080 IDH1KD tx inconclusive
Cc1ccc2c(c1)N(C(C)C(=O)NCc1cccs1)C(=O)CO2 (stereo not given)	none
